This passage reports outcome and AC50 results from PubChem BioAssay (EPA / NIEHS).

As usually defined, the AC50 is the midpoint of the concentration-response curve, whichever way the signal moves.

The structures appear in SMILES notation. Activity calls are given as the source filed them. How the source made its calls: active means hit-call score of the fitted dose curve at least 0.9, where 1 is the maximum; inactive means score below 0.9.

What all share (settings): mRNA level, 48 h; actives raise or lower the signal
Read-out in assay [1]: Lipoprotein lipase (LPL), LPL (gene 4023)
As to the kind of experiment: LTEA_HepaRG_LPL: Life Technologies and Expression Analysis (LTEA) Assay for Lipoprotein lipase (LPL) using HepaRG (AID 2283515). Summed up: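 Concentration-response testing used half-log steps from 100 uM in 0.5% DMSO on human HepaRG cells, 48 h, duplicate wells. Phenobarbital 1 mM served as induction control; LPL mRNA was normalized to ACTB, GAPDH, POLR2A.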

Read-out in assay [2]: MicroRNA 122 (MIR122), gene 406906
Description: LTEA_HepaRG_MIR122: Life Technologies and Expression Analysis (LTEA) Assay for MicroRNA 122 (MIR122) using HepaRG (AID 2283516). Further: the transcript read is the microRNA miR-122. The method, boiled down: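 Changes in transcript abundance, up or down relative to 0.5% DMSO vehicle, were scored after 48 h chemical treatment of HepaRG cells (maximum 100 uM). Quantification used TaqMan qRT-PCR normalized to housekeeping genes.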

Read-out in assay [3]: matrix metalloproteinase-10 (MMP10), MMP10 (gene 4319)
Description: LTEA_HepaRG_MMP10: Life Technologies and Expression Analysis (LTEA) Assay for matrix metalloproteinase-10 (MMP10) using HepaRG (AID 2283517). The method, boiled down:
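In differentiated HepaRG cultures kept in 0.5% DMSO, test chemicals act for 48 h over an eight-point range with a top dose of 100 uM. Expression is then quantified by TaqMan RT-PCR against ACTB, GAPDH and POLR2A.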

Read-out in another assay: MYC, MYC (gene 4609)
Description: LTEA_HepaRG_MYC: Life Technologies and Expression Analysis (LTEA) Assay for MYC using HepaRG (AID 2283518). Summed up:
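qRT-PCR read-out of MYC transcript (Fluidigm TaqMan, housekeeping-normalized) after 48 h chemical exposure of HepaRG cells; eight concentrations, top 100 uM, half-log steps. Bidirectional curve fitting against 0.5% DMSO vehicle baseline.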

Read-out in assay [4]: matrix metalloproteinase-3 (MMP3), MMP3 (gene 4314)
As to the kind of experiment: LTEA_HepaRG_MMP3: Life Technologies and Expression Analysis (LTEA) Assay for matrix metalloproteinase-3 (MMP3) using HepaRG (AID 2283519). Summed up: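 Human liver HepaRG cultures received chemicals (top concentration 100 uM, 0.5% DMSO) for 48 h in duplicate. MMP3 mRNA induction or loss was then assessed via TaqMan qRT-PCR with housekeeping-gene normalisation.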

Read-out in assay [5]: Paternally Expressed 10 (PEG10), PEG10 (gene 23089)
As to the kind of experiment: LTEA_HepaRG_PEG10: Life Technologies and Expression Analysis (LTEA) Assay for Paternally Expressed 10 (PEG10) using HepaRG (AID 2283520).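 On AC50: differentiated HepaRG human liver cells in serum-free induction medium with 0.5% DMSO; PEG10 transcript by qRT-PCR normalised to ACTB GAPDH and POLR2A.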 Summed up:
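After 48 h exposure of differentiated HepaRG cells (0.5% DMSO vehicle, eight concentrations up to 100 uM, duplicates), PEG10 mRNA was measured by TaqMan qRT-PCR. Values were normalised to endogenous control genes and analysed bidirectionally against vehicle.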

Read-out in assay [6]: Nuclear factor NF-kappa-B p105 subunit (Homo sapiens) (UniProt P19838)
As to the kind of experiment: LTEA_HepaRG_NFKB1: Life Technologies and Expression Analysis (LTEA) Assay for Nuclear Factor Kappa B Subunit 1 (NFKB1) using HepaRG (AID 2283521).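 Further: differentiated human HepaRG liver cells in serum-free induction medium; TaqMan qRT-PCR transcript normalised to ACTB GAPDH and POLR2A housekeeping genes.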 The method, boiled down: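 Human HepaRG cells receive eight half-log concentrations, highest 100 uM, for 48 h. NFKB1 expression is then quantified by qRT-PCR and analysed for up- or down-regulation relative to 0.5% DMSO vehicle.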

Read-out in assay [7]: Protein phosphatase 2A (PPP2R4), PTPA (gene 5524)
As to the kind of experiment: LTEA_HepaRG_PPP2R4: Life Technologies and Expression Analysis (LTEA) Assay for Protein phosphatase 2A (PPP2R4) using HepaRG (AID 2283522). Summed up:
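Using HepaRG cultures maintained in 0.5% DMSO, chemicals are tested 48 h at up to 100 uM in duplicate. Induction or suppression of PPP2R4 mRNA, measured by qRT-PCR, is fitted bidirectionally against the vehicle baseline.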

Read-out in assay [8]: Phosphatase and tensin (PTEN), PTEN (gene 5728)
Description: LTEA_HepaRG_PTEN: Life Technologies and Expression Analysis (LTEA) Assay for Phosphatase and tensin (PTEN) using HepaRG (AID 2283523). The method, boiled down:
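Expression of PTEN is quantified in the human liver line HepaRG following two days of dosing (top concentration 100 uM, half-log dilutions, 0.5% DMSO). Values derive from bidirectional curve fitting relative to DMSO controls.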

Read-out in assay [9]: solute carrier (SLC22A1), SLC22A1 (gene 6580)
As to the kind of experiment: LTEA_HepaRG_SLC22A1: Life Technologies and Expression Analysis (LTEA) Assay for solute carrier (SLC22A1) using HepaRG (AID 2283524).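 On AC50: differentiated human HepaRG liver cells in serum-free induction medium; TaqMan qRT-PCR normalized to ACTB GAPDH and POLR2A housekeeping genes.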 Summed up: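 Transcript induction or suppression of SLC22A1 in human HepaRG cultures is scored after 48 h chemical treatment, with DMSO (0.5%) as baseline for bidirectional fitting. Concentrations span eight half-log points topping at 100 uM.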

Read-out in assay [10]: Pyruvate Dehydrogenase Kinase 4 (PDK4), PDK4 (gene 5166)
Description: LTEA_HepaRG_PDK4: Life Technologies and Expression Analysis (LTEA) Assay for Pyruvate Dehydrogenase Kinase 4 (PDK4) using HepaRG (AID 2283525). The method, boiled down: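 Eight-point, half-log concentration series (max 100 uM, 0.5% DMSO) applied to differentiated HepaRG cells for 48 h in duplicate. Endpoint: PDK4 mRNA induction or repression by qRT-PCR against DMSO baseline.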

Read-out in assay [11]: NAD(P)H dehydrogenase [quinone] 1 (NQO1), NQO1 (gene 1728)
Description: LTEA_HepaRG_NQO1: Life Technologies and Expression Analysis (LTEA) Assay for NAD(P)H dehydrogenase [quinone] 1 (NQO1) using HepaRG (AID 2283526). The method, boiled down:
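In this assay, gene expression is read by qRT-PCR after 48 h exposure of HepaRG cells to eight concentrations (max 100 uM, half-log) in 0.5% DMSO. Each chemical runs in duplicate, and activity is scored relative to vehicle.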

Read-out in assay [12]: Nuclear factor erythroid 2-related factor 2 (Homo sapiens) (UniProt Q16236)
As to the kind of experiment: LTEA_HepaRG_NFE2L2: Life Technologies and Expression Analysis (LTEA) Assay for Nuclear factor erythroid 2-related factor 2 (NFE2L2) Transcription Factor using HepaRG (AID 2283527).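 On outcome: TaqMan qRT-PCR transcript level normalised to ACTB GAPDH and POLR2A housekeeping genes.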 The method, boiled down: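 Human liver HepaRG line treated in duplicate for 48 h with an eight-point series topping at 100 uM. Gene expression of NFE2L2 by qRT-PCR, bidirectionally fitted against the vehicle control.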

Read-out in assay [13]: succinate dehydrogenase complex iron sulfur subunit B (SDHB), SDHB (gene 6390)
Description: LTEA_HepaRG_SDHB: Life Technologies and Expression Analysis (LTEA) Assay for succinate dehydrogenase complex iron sulfur subunit B (SDHB) using HepaRG (AID 2283528). Summed up:
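A human HepaRG culture in serum-free induction medium received test chemicals for 48 h over an eight-point range capped at 100 uM. SDHB expression change was quantified by qRT-PCR.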

Read-out in assay [14]: Signal transducer and activator of transcription 3 (Homo sapiens) (UniProt P40763)
Description: LTEA_HepaRG_STAT3: Life Technologies and Expression Analysis (LTEA) Assay for Signal transducer and activator of transcription (STAT3) using HepaRG (AID 2283529). Summed up:
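In this transcriptional endpoint, HepaRG cultures receive test chemicals at up to 100 uM for 48 h, tested in duplicate. STAT3 mRNA is normalized to ACTB, GAPDH and POLR2A.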

Read-out in assay [15]: solute carrier (SLCO1B1), SLCO1B1 (gene 10599)
As to the kind of experiment: LTEA_HepaRG_SLCO1B1: Life Technologies and Expression Analysis (LTEA) Assay for solute carrier (SLCO1B1) using HepaRG (AID 2283530). Summed up: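 SLCO1B1 transcript read by qRT-PCR (Fluidigm arrays), normalized to three housekeeping genes, after 48 h chemical exposure of HepaRG cells; bidirectional concentration-response fitting versus 0.5% DMSO baseline. Eight-point half-log series, maximum 100 uM.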

Read-out in assay [16]: sulfotransferase 2A1 (SULT2A1), SULT2A1 (gene 6822)
Description: LTEA_HepaRG_SULT2A1: Life Technologies and Expression Analysis (LTEA) Assay for sulfotransferase 2A1 (SULT2A1) using HepaRG (AID 2283531). Summed up:
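HepaRG, 48 h chemical exposure, 8-pt half-log curve from 100 uM in 0.5% DMSO, duplicates. Readout: TaqMan qRT-PCR of SULT2A1 mRNA, housekeeping-normalized. Bidirectional fit vs DMSO baseline.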

Read-out in assay [17]: Transforming Growth Factor (TGFA), TGFA (gene 7039)
As to the kind of experiment: LTEA_HepaRG_TGFA: Life Technologies and Expression Analysis (LTEA) Assay for Transforming Growth Factor (TGFA) using HepaRG (AID 2283532). Summed up: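 Gene expression of TGFA was quantified by qRT-PCR after human HepaRG cells were treated for 48 h with test chemicals (eight concentrations, highest 100 uM, 0.5% DMSO). Activity in either direction was fitted relative to DMSO.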

Read-out in assay [18]: Transforming Growth Factor (TGFB1), TGFB1 (gene 7040)
Description: LTEA_HepaRG_TGFB1: Life Technologies and Expression Analysis (LTEA) Assay for Transforming Growth Factor (TGFB1) Transporter using HepaRG (AID 2283533). The method, boiled down:
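qRT-PCR readout of TGFB1 transcript in HepaRG lysates, normalized to three housekeeping genes; gain or loss of signal fitted relative to 0.5% DMSO vehicle. Exposure: 48 h, 8-point curve from 100 uM, duplicate wells.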

Read-out in another assay: TIMP1, TIMP1 (gene 7076)
As to the kind of experiment: LTEA_HepaRG_TIMP1: Life Technologies and Expression Analysis (LTEA) Assay for TIMP1 using HepaRG (AID 2283534).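 On outcome: TaqMan qRT-PCR signal normalized to ACTB GAPDH and POLR2A housekeeping genes.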 Summed up:
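HepaRG, 48 h exposure, 8-pt half-log series from 100 uM in 0.5% DMSO, duplicates; TIMP1 transcript by Fluidigm qRT-PCR, housekeeping-normalized; bidirectional curve fit vs DMSO baseline.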

Sequence of Nuclear factor erythroid 2-related factor 2 (Homo sapiens) (Q16236 whole entry, looked up): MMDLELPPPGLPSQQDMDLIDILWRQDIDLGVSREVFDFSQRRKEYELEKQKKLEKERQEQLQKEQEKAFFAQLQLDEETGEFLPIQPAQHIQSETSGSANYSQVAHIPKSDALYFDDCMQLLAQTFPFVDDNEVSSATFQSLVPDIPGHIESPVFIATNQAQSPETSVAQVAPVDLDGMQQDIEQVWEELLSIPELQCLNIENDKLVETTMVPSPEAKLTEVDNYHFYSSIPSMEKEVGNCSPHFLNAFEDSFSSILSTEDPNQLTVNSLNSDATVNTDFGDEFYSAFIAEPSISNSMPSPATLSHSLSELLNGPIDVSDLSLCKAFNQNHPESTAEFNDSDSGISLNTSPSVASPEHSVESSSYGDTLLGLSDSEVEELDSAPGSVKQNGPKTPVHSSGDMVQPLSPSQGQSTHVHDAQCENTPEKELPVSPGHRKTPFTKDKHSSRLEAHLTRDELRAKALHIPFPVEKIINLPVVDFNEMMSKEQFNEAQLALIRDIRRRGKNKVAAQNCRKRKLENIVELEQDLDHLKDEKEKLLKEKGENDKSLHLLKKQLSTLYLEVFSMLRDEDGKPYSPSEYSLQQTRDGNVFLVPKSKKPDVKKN
Sequence of Signal transducer and activator of transcription 3 (Homo sapiens) (P40763 whole entry, looked up): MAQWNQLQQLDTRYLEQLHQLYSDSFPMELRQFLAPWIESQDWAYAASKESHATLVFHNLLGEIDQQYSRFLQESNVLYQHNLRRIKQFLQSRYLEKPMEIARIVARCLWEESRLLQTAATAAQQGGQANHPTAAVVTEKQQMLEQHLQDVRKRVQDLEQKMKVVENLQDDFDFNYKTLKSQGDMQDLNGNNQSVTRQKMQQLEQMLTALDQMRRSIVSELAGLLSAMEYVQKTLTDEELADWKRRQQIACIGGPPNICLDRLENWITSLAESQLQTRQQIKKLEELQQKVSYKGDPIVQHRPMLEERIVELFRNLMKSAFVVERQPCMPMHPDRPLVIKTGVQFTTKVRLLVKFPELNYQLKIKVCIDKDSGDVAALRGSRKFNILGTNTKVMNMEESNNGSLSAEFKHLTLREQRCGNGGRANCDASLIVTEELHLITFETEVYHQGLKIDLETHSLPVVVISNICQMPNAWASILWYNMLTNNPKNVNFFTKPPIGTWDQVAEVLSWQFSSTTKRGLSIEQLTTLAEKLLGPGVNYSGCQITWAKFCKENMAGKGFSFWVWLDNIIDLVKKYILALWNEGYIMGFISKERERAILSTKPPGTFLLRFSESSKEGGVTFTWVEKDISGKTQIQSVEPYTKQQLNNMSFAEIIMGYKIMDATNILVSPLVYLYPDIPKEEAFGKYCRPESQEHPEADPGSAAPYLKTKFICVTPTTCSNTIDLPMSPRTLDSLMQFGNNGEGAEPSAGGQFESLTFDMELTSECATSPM
Sequence of Nuclear factor NF-kappa-B p105 subunit (Homo sapiens) (P19838 whole entry, looked up): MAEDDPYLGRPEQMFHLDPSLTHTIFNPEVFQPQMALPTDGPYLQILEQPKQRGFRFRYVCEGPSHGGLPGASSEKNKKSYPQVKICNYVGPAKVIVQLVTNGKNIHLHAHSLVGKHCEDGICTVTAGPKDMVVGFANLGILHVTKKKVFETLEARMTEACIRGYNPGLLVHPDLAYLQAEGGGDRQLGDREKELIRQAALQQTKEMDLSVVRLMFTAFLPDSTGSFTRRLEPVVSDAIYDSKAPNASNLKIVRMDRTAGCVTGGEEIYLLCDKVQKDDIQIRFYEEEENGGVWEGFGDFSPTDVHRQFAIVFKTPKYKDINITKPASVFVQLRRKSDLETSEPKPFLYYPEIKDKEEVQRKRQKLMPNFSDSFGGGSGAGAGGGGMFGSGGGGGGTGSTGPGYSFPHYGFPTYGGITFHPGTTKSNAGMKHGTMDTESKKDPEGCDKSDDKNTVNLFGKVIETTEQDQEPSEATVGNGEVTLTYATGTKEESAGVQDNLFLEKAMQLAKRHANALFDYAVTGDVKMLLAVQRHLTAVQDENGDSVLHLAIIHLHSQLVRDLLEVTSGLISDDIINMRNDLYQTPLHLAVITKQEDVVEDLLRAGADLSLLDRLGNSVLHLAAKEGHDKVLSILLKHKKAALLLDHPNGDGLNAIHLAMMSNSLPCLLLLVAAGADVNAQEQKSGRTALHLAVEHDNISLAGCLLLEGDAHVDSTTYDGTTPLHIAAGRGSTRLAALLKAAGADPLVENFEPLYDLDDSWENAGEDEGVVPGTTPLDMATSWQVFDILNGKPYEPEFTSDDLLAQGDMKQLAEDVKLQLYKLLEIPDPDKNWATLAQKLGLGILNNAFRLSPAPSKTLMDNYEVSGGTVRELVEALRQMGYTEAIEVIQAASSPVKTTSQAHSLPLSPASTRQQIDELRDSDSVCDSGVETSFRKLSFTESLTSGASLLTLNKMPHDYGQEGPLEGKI

In the case of `CCCCOC(=O)c1ccccc1C(=O)OCCCC`, the outcome in assay [1] is “inactive”; in [2], “inactive”; in assay [3], “inactive”; in the assay with MYC, MYC (gene 4609), “inactive”; in [4] it was “inactive”; in assay [5], “inactive”. Besides, the molecule was called inactive in assay [6], in [7], in assay [8], in assay [9], in [10] and in assay [11]. In addition, the molecule was called inactive in assay [12], in [13], in assay [14], in assay [15], in [16] and in [17]. In addition, the outcome in assay [18] was “inactive”; in the assay with TIMP1, TIMP1 (gene 7076) it was “inactive”.
With `OC(c1ccc(Cl)cc1)(c1cncnc1)c1ccccc1Cl` (configuration not stated), the AC50 was 50 µM (active) in assay [1]; 73.2 µM (active) in assay [2]; 58.9 µM (active) in assay [3]; 80.4 µM (active) in the assay with MYC, MYC (gene 4609); 5.86 µM (active) in [5]; 66.4 µM (active) in assay [7]. Besides, the AC50 in assay [9] is 81.8 µM (active); in [10], 75.9 µM (active); in assay [12] it was 44.6 µM (active); in assay [15] it was 85.2 µM (active); in assay [16], 77 µM (active); in [17], 77.5 µM (active). Moreover, the AC50 in [18] was 50 µM (active); in the assay with TIMP1, TIMP1 (gene 7076), 50 µM (active). The outcome in [4], in assay [8], in [11], in [13] and in assay [14] was inactive.
Consider `COc1cnc(OC)n2nc(NS(=O)(=O)c3c(OCC(F)F)cccc3C(F)(F)F)nc12`, for which the outcome in assay [1] was “inactive”; in [2], “inactive”; in assay [3], “inactive”; in the assay with MYC, MYC (gene 4609), “inactive”; in [4] it was “inactive”; in assay [5], “inactive”. The outcome in assay [7], in assay [8], in assay [9], in [10], in [11] and in assay [12] was inactive. Moreover, the molecule was called inactive in [13], in assay [14], in assay [15], in assay [16], in assay [17] and in [18]. In the assay with TIMP1, TIMP1 (gene 7076), the call was inactive.
As to `CCNc1nc(Cl)nc(NCC)n1`, the outcome in assay [1] was “inactive”; in [2], “inactive”; in assay [3], “inactive”; with MYC, MYC (gene 4609) it was “inactive”; in assay [4], “inactive”; in assay [5] it was “inactive”. Moreover, the outcome in [7], in assay [8], in [9], in [10], in [11] and in [12] was inactive. The molecule was called inactive in assay [13], in assay [14], in [15], in [16], in assay [17] and in [18]. The result with TIMP1, TIMP1 (gene 7076) was inactive.
